# Measurements from PMC5540273 (PLoS ONE, 2017).
# Several values for one entry are separate records, joined by “and”; a condition that tells them apart may be missing. Equal entries are not always repeated. Where two headings read alike, the source gives them in different places.
# Experiments:
# HPK1 = details: concentration: 1 μM, replicates: in singlicate, n = 1
# HUNK = details: concentration: 1 μM, replicates: in singlicate; n = 1
# ICK = details: concentration: 1 μM, replicates: in singlicate, n = 1
# IGF1R = details: concentration: 1 μM, replicates: in singlicate, n = 1
# IKK-alpha = tested on: T1, IKK-alpha; details: concentration: 1 μM, replicates: in singlicate, n = 1
# T1 construct: gene CHUK
# IKK-beta = tested on: T2, IKK-beta; details: concentration: 1 μM, replicates: in singlicate, n = 1
# T2 construct: gene IKBKB
# IKK-epsilon = tested on: T3, IKK-epsilon; details: concentration: 1 μM, replicates: in singlicate, n = 1
# T3 construct: gene IKBKE
# INSRR = details: concentration: 1 μM, replicates: in singlicate; n = 1
# INSR = details: concentration: 1 μM, replicates: in singlicate, n = 1
# IRAK1 = details: concentration: 1 μM, replicates: in singlicate, n = 1
# IRAK3 = details: concentration: 1 μM, replicates: in singlicate, n = 1
# IRAK4 = details: concentration: 1 μM, replicates: in singlicate, n = 1
# ITK = details: concentration: 1 μM, replicates: in singlicate, n = 1
# [1] = tested on: JAK1(JH1domain-catalytic); details: concentration: 1 μM, replicates: in singlicate, n = 1
# [2] = tested on: JAK1(JH2domain-pseudokinase); details: concentration: 1 μM, replicates: in singlicate, n = 1
# [3] = tested on: JAK2(JH1domain-catalytic); details: concentration: 1 μM, replicates: in singlicate, n = 1
# [4] = tested on: JAK3(JH1domain-catalytic); details: concentration: 1 μM, replicates: in singlicate, n = 1
# JNK1 = tested on: T4, JNK1; details: concentration: 1 μM, replicates: in singlicate, n = 1
# T4 construct: gene MAPK8
# JNK2 = tested on: T5, JNK2; details: concentration: 1 μM, replicates: in singlicate, n = 1
# T5 construct: gene MAPK9
# JNK3 = tested on: T6, JNK3; details: concentration: 1 μM, replicates: in singlicate, n = 1
# T6 construct: gene MAPK10
# 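Further: KINOMEscan kinase panel screen.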
smiles,measurement,setting,value
O=C(NCCNc1ccnc(Nc2ccc(F)cc2)n1)c1cc2ccccc2s1 [GSK1379874],%Inh,HPK1,33%
same,%Inh,HUNK,12%
same,%Inh,ICK,0%
same,%Inh,IGF1R,0%
same,%Inh,IKK-alpha,0%
same,%Inh,IKK-beta,0%
same,%Inh,IKK-epsilon,22%
same,%Inh,INSRR,0%
same,%Inh,INSR,0%
same,%Inh,IRAK1,16%
same,%Inh,IRAK3,0%
same,%Inh,IRAK4,10%
same,%Inh,ITK,6%
same,%Inh,[1],12%
same,%Inh,[2],0%
same,%Inh,[3],0%
same,%Inh,[4],0%
same,%Inh,JNK1,13%
same,%Inh,JNK2,0%
same,%Inh,JNK3,0%
Cn1cc(-c2ccc3c(c2)CCN3C(=O)Cc2ccccc2Cl)c2c(N)ncnc21 [GSK2608885],%Inh,HPK1,64%
same,%Inh,HUNK,7%
same,%Inh,ICK,5%
same,%Inh,IGF1R,95.5%
same,%Inh,IKK-alpha,0%
same,%Inh,IKK-beta,0%
same,%Inh,IKK-epsilon,37%
same,%Inh,INSRR,90.5%
same,%Inh,INSR,48%
same,%Inh,IRAK1,0%
same,%Inh,IRAK3,32%
same,%Inh,IRAK4,0%
same,%Inh,ITK,4%
same,%Inh,[1],0%
same,%Inh,[2],2%
same,%Inh,[3],0%
same,%Inh,[4],56%
same,%Inh,JNK1,19%
same,%Inh,JNK2,55%
same,%Inh,JNK3,6%
Cc1cccc(-c2nc(Nc3ccc4ncsc4c3)c3ccccc3n2)n1 [GW867588],%Inh,HPK1,0%
same,%Inh,HUNK,45%
same,%Inh,ICK,17%
same,%Inh,IGF1R,0%
same,%Inh,IKK-alpha,15%
same,%Inh,IKK-beta,0%
same,%Inh,IKK-epsilon,4%
same,%Inh,INSRR,0%
same,%Inh,INSR,0%
same,%Inh,IRAK1,40%
same,%Inh,IRAK3,0%
same,%Inh,IRAK4,0%
same,%Inh,ITK,30%
same,%Inh,[1],0%
same,%Inh,[2],62%
same,%Inh,[3],0%
same,%Inh,[4],0%
same,%Inh,JNK1,2%
same,%Inh,JNK2,8%
same,%Inh,JNK3,0%
c1ccc(-c2cc(-c3c[nH]nc3-c3ccccn3)ccn2)cc1 [GW576604],%Inh,HPK1,25%
same,%Inh,HUNK,16%
same,%Inh,ICK,0%
same,%Inh,IGF1R,19%
same,%Inh,IKK-alpha,0%
same,%Inh,IKK-beta,0%
same,%Inh,IKK-epsilon,0%
same,%Inh,INSRR,0%
same,%Inh,INSR,2%
same,%Inh,IRAK1,7%
same,%Inh,IRAK3,0%
same,%Inh,IRAK4,9%
same,%Inh,ITK,3%
same,%Inh,[1],17%
same,%Inh,[2],0%
same,%Inh,[3],6%
same,%Inh,[4],0%
same,%Inh,JNK1,35%
same,%Inh,JNK2,65%
same,%Inh,JNK3,70%
Cc1cn2c(=O)cc(N3CCOCC3)nc2n1Cc1cccc(Cl)c1Cl [GSK2334006],%Inh,HPK1,30%
same,%Inh,HUNK,9%
same,%Inh,ICK,12%
same,%Inh,IGF1R,0%
same,%Inh,IKK-alpha,7%
same,%Inh,IKK-beta,18%
same,%Inh,IKK-epsilon,3%
same,%Inh,INSRR,28%
same,%Inh,INSR,0%
same,%Inh,IRAK1,0%
same,%Inh,IRAK3,13%
same,%Inh,IRAK4,5%
same,%Inh,ITK,14%
same,%Inh,[1],2%
same,%Inh,[2],0%
same,%Inh,[3],2%
same,%Inh,[4],0%
same,%Inh,JNK1,18%
same,%Inh,JNK2,16%
same,%Inh,JNK3,6%
NCCNS(=O)(=O)c1ccc(-c2ccnc3[nH]ccc23)cc1 [GSK977617],%Inh,HPK1; 1 µM,59% and 44%
same,%Inh,HUNK,0%
same,%Inh,ICK; 1 µM,19% and 2%
same,%Inh,IGF1R; 1 µM,8% and 16%
same,%Inh,IKK-alpha; 1 µM,97.7% and 94.3%
same,%Inh,IKK-beta; 1 µM,99.4%
same,%Inh,IKK-epsilon; 1 µM,29% and 32%
same,%Inh,INSRR,2%
same,%Inh,INSR; 1 µM,18% and 4%
same,%Inh,IRAK1; 1 µM,81% and 65%
same,%Inh,IRAK3; 1 µM,60% and 39%
same,%Inh,IRAK4; 1 µM,22% and 8%
same,%Inh,ITK; 1 µM,66% and 44%
same,%Inh,[1]; 1 µM,38% and 26%
same,%Inh,[2]; 1 µM,32% and 25%
same,%Inh,[3]; 1 µM,95.6% and 90.8%
same,%Inh,[4]; 1 µM,83% and 84%
same,%Inh,JNK1; 1 µM,42% and 18%
same,%Inh,JNK2; 1 µM,30% and 9%
same,%Inh,JNK3; 1 µM,27% and 15%
O=C(Nc1cccc(-c2nn3ncccc3c2-c2ccnc(Nc3cccc(C(F)(F)F)c3)n2)c1)c1c(F)cccc1F [GSK299495],%Inh,HPK1,35%
same,%Inh,HUNK,4%
same,%Inh,ICK,8%
same,%Inh,IGF1R,14%
same,%Inh,IKK-alpha,33%
same,%Inh,IKK-beta,17%
same,%Inh,IKK-epsilon,0%
same,%Inh,INSRR,0%
same,%Inh,INSR,0%
same,%Inh,IRAK1,38%
same,%Inh,IRAK3,0%
same,%Inh,IRAK4,21%
same,%Inh,ITK,23%
same,%Inh,[1],22%
same,%Inh,[2],0%
same,%Inh,[3],0%
same,%Inh,[4],0%
same,%Inh,JNK1,31%
same,%Inh,JNK2,27%
same,%Inh,JNK3,14%
NS(=O)(=O)c1cccc(-c2ccc3nccc(-c4cccc(S(N)(=O)=O)c4)c3c2)c1 [GW867253],%Inh,HPK1,0%
same,%Inh,HUNK,17%
same,%Inh,ICK,0%
same,%Inh,IGF1R,0%
same,%Inh,IKK-alpha,0%
same,%Inh,IKK-beta,0%
same,%Inh,IKK-epsilon,0%
same,%Inh,INSRR,6%
same,%Inh,INSR,0%
same,%Inh,IRAK1,12%
same,%Inh,IRAK3,0%
same,%Inh,IRAK4,0%
same,%Inh,ITK,0%
same,%Inh,[1],0%
same,%Inh,[2],38%
same,%Inh,[3],8%
same,%Inh,[4],0%
same,%Inh,JNK1,30%
same,%Inh,JNK2,5%
same,%Inh,JNK3,0%
NCC(NC(=O)c1cc(-c2cn[nH]c2)c(-c2ccnc3[nH]ccc23)s1)c1ccccc1.O=C(O)C(F)(F)F.O=C(O)C(F)(F)F (centres unmarked) [GSK1325775],%Inh,HPK1,63%
same,%Inh,HUNK,0%
same,%Inh,ICK,3%
same,%Inh,IGF1R,0%
same,%Inh,IKK-alpha,54%
same,%Inh,IKK-beta,79%
same,%Inh,IKK-epsilon,24%
same,%Inh,INSRR,0%
same,%Inh,INSR,3%
same,%Inh,IRAK1,93.6%
same,%Inh,IRAK3,0%
same,%Inh,IRAK4,21%
same,%Inh,ITK,7%
same,%Inh,[1],45%
same,%Inh,[2],11%
same,%Inh,[3],95.7%
same,%Inh,[4],100%
same,%Inh,JNK1,40%
same,%Inh,JNK2,7%
same,%Inh,JNK3,12%
O=c1cc(N2CCOCC2)nc2n(Cc3cccc(F)c3)ccn12 [GSK2297430],%Inh,HPK1,34%
same,%Inh,HUNK,4%
same,%Inh,ICK,0%
same,%Inh,IGF1R,9%
same,%Inh,IKK-alpha,3%
same,%Inh,IKK-beta,5%
same,%Inh,IKK-epsilon,0%
same,%Inh,INSRR,0%
same,%Inh,INSR,0%
same,%Inh,IRAK1,0%
same,%Inh,IRAK3,0%
same,%Inh,IRAK4,1%
same,%Inh,ITK,0%
same,%Inh,[1],8%
same,%Inh,[2],0%
same,%Inh,[3],2%
same,%Inh,[4],0%
same,%Inh,JNK1,21%
same,%Inh,JNK2,13%
same,%Inh,JNK3,0%
